Screening data (PubChem BioAssay)
HepG2 viability: counter-screen for TGF-b inhibitors: cytotoxicity in HepG2 cells; HepG2 CAGA-GFP viability, ATP luminescence, 18 h; 410,000 tested, 0.76% active; Potency, µM (titrated, usually from 46.1 µM), for inactives: top-dose activity change, negative = cytotoxicity, actives largely listed as cytotoxic; note: potency is the fitted concentration of half-maximal effect
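CellTiter-Glo luminescence gave cytotoxicity after 18 hours at 37 degrees C. The cells were HepG2 CAGA-GFP in 1% FBS DMEM, stimulated with 500 pg/mL TGF-beta after compound addition. %Activity was normalised to no-cell wells (complete cell-killing) and DMSO (no toxicity), and curves were fitted and classified.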
TGFb SMAD3 inh: TGF-b pathway inhibition. HepG2 CAGA-GFP TGF-b/SMAD3 reporter, GFP fluorescence, 18 h; TGF-beta stimulated, 500 pg/mL final. Potency, µM (doses to about 46.1 µM), inactives show top-dose activity, negative = inhibition, hits mostly inhibitors. 410,000 tested, 1.2% active. AID 588855; note: potency is the fitted concentration of half-maximal effect; % is set by controls: 0 for no effect and ±100 for the full control effect; nearly all actives have a fitted effect of over 65% in size
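Using HEPG2 CAGA-GFP reporter cells at 1000 cells/well, we pinned test compounds, stimulated with recombinant TGF-beta (500 pg/mL final) and measured total well GFP after 18 h.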
DT40 TDP1 no CPT: qHTS for Inhibitors of human tyrosyl-DNA phosphodiesterase 1 (TDP1): qHTS in cells in absence of CPT; Potency, µM (top dose mostly 46.2 µM), inactives show at the highest dose activity change, negative = growth inhibition, usual class: inhibitors; DT40 Tdp1-/- hTDP1 cells, no CPT, ATP luminescence, 48 h; 420,000 tested, 15% active; note: potency is the fitted concentration of half-maximal effect; % is set by controls: 0 for no effect and ±100 for the full control effect; nearly all actives have a fitted effect of over 55% in size
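Chicken DT40 Tdp1-/- cells stably complemented with human TDP1 were seeded at 400 cells/well with DMSO in place of 20 nM camptothecin. After compound pinning, cells grew at least 48 hr at 37 °C; viability read by CellTiter-Glo luminescence.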
S-ASM inh: human S-ASM enzyme inhibition | Potency, µM (series often up to 57.5 µM), without a hit: top-dose activity change, negative = inhibition, hits mostly inhibitors | placental ASM, HMU-PC fluorogenic substrate, 60 min | P17405 | 340,000 tested, 0.006% active; note: potency is the fitted concentration of half-maximal effect
Target sequence (P17405 47-631 limits assumed): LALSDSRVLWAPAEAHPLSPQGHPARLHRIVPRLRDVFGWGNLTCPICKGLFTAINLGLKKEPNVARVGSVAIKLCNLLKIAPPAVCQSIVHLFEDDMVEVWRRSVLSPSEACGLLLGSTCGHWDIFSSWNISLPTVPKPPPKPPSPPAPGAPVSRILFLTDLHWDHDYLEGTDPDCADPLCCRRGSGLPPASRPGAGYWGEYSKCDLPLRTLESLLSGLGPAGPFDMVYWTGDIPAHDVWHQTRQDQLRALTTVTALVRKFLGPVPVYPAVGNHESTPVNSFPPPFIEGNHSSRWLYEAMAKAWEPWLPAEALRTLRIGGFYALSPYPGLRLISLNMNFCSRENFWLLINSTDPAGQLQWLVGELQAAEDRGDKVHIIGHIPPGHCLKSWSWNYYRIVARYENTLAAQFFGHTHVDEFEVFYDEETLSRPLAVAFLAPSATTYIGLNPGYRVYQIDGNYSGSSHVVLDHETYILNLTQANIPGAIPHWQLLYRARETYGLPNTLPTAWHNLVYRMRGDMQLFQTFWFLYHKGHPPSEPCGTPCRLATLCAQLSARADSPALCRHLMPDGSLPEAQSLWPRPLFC
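HMU-PC0 cleavage (9 uM final) by human placental ASM, 60 min at 37 °C following 10 min compound exposure at RT; stopped at pH 10, fluorescence Ex 386/Em 447 nm.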
IL-1B inflam inh: inhibitors of inflammasome signaling (IL-1 beta secretion); 360,000 tested, 4.7% active; AID 743279; THP-1 LPS/ATP IL-1B secretion, AlphaLISA, 16 h; active compounds read low; activity change, % at 57.5 µM; in the data active = activity change below about -50%; inconclusive = mostly about -30% to -49%; note: % is set by controls: 0 for no effect and ±100 for the full control effect
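THP-1 cells pretreated 1 hr with compounds (up to 57.5 uM final), then stimulated with LPS (250 ng/mL final) plus ATP (1.25 mM final); secreted IL-1B measured by AlphaLISA after 16 hr, decreased signal indicating inhibition.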
TDP1 cell CPT: DT40-hTDP1 cell growth loss with CPT | AID 686979 | 420,000 tested, 12% active | Potency, µM (series often up to 46.2 µM), without a hit: top-dose activity change, negative = growth inhibition, hits mostly inhibitors | chicken DT40 Tdp1-/-;hTDP1 cells + 20 nM CPT, ATP luminescence, 48 h; note: potency is the fitted concentration of half-maximal effect; % is set by controls: 0 for no effect and ±100 for the full control effect; nearly all actives have a fitted effect of over 55% in size
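Cell growth measured by CellTiter-Glo luminescence after a minimum 48 h, 37 C compound exposure with 20 nM CPT in Tdp1-knockout DT40 cells stably expressing hTDP1, seeded 400/well; qHTS titration format.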
Starred values were filed as active, the others as inactive; i = inactive; ? = inconclusive; nt = no result shown; [ ] = another dose, or the depositor's remark. An excerpt weighted towards active compounds, which were near 19% of everything screened. Unless noted, calls come from the whole dose curve; as a rule, active = well fitted curve in the direction sought with a large enough effect; inconclusive = small, poorly fitted or top-dose-only effect, or another doubt; inactive = no such curve, though single readings can be large; an effect the other way counts as inactive or inconclusive.

SMILES	HepG2 viability	TGFb SMAD3 inh	DT40 TDP1 no CPT	S-ASM inh	IL-1B inflam inh	TDP1 cell CPT
COc1ccc(CNC(=O)C(c2ccco2)N(C(=O)Cc2cccs2)c2cccnc2)cc1 (configuration not stated)	-14%	-14%	?	0%	0	?
COc1cccc(NS(=O)(=O)c2ccc3c(c2)NC(=O)C(C)S3)c1 (configuration not stated)	-21%	-24%	?	5%	41	?
Cc1ccc(C)c(Cn2c(=O)n(CCCC(=O)NCc3ccc4c(c3)OCO4)c(=O)c3sccc32)c1	-25%	-29%	15µM*	nt	nt	?
COc1ccc(S(=O)(=O)N(CC(=O)N2CCN(C)CC2)c2ccc(C)cc2)cc1OC	-5%	10%	-5%	5%	-17	10%
Fc1ccccc1Cn1cc(C(=S)N2CCOCC2)c2ccccc21	-10%	-19%	16µM*	-9%	-25	?
COCCN1CCN(Cc2cn(C)nc2-c2ccc(Oc3ccccc3)cc2)CC1	-10%	19%	1%	0%	?	?
O=C(NCC1CCCO1)c1nn2c(C(F)(F)F)cc(-c3cc(Br)cs3)nc2c1Br (configuration not stated)	-9%	-1%	?	6%	7	?
Cc1ccc(S(=O)(=O)N2CCOCC2)cc1C(=O)OCC(=O)N1CCc2ccccc2C1	8%	-8%	23µM*	0%	17	?
O=C(Cc1c[nH]c2ccccc12)N/N=C/c1ccc(F)cc1	8%	0%	21µM*	-4%	-15	16µM*
CC(=O)c1c(N2CCCC2)[nH]c(-c2ccccc2)nc1=S	-31%	8%	?	2%	-15	?
c1ccc2c(OCCCCN3CCCC3)cccc2c1	-8%	27%	26µM*	6%	-2	?
COc1cccc(/C=N/NC(=O)c2cnccn2)c1OC	13µM*	0%	0%	1%	16	20%
Cc1nnc2sc(SCC(=O)N3CCc4ccccc43)nn2c1=O	29%	6%	-19%	5%	34	4%
CCCCNC(=O)C[C@@H]1C[C@@]2(C(=O)OC)CCCCC=C2N(Cc2ccccc2)C1=O	nt	nt	?	nt	16	?
COCCn1c(SCC(=O)N2CCc3ccccc3C2)nc2cc(Cl)ccc2c1=O	-5%	-10%	15µM*	-8%	-76*	?
CN(C)[C@@H](CO)c1nnc([C@H](CCC(=O)O)NC(=O)C2CCNCC2)o1	2%	-17%	7%	2%	10	-4%
COc1cccc(/C(C)=N/NS(=O)(=O)c2ccc(Cl)cc2)c1	-6%	-7%	4%	-4%	26	3%
CCc1nc2c(OCCc3cccc(OC)c3)cccn2c1N(C)C(=O)c1ccc(OC)cc1	6%	35%	?	nt	-29	?
COc1cccc(CNC(=O)COC(=O)c2ccc(-c3ccc(O)cc3)cc2)c1	-9%	-6%	3.3µM*	nt	60	?
CCSc1nnc(C(C)NC(=O)c2ccc(OC)cc2)n1C (configuration not stated)	nt	nt	-13%	nt	nt	9%[9.04 µM]
COC(=O)c1c(SCC(=O)Nc2cc(OC)cc(OC)c2)[nH]c2ccc(C)cc2c1=O	-41%	-14%	?	nt	nt	?
COc1ccc(C)c2sc(N(CCN(C)C)C(=O)c3ccc(S(=O)(=O)N(C)c4ccccc4)cc3)nc12	-18%	0%	?	nt	19	-19%
CN1C(=O)c2cccc(NCCCCCCN3C(=O)c4ccccc4C3=O)c2C1=O	-12%	-19%	9.2µM*	-3%	?	21µM*
O=C(CN1CCN(C2CCCCC2)CC1)Nc1ccc(Br)cc1	0%	1%	-23%	1%	-6	1%
COc1cc([N+](=O)[O-])cc(/C=N/NC(=O)Cn2nc(C)cc2C)c1O	-17%	2%	23µM*	-2%	7	?
SMILES	HepG2 viability	TGFb SMAD3 inh	DT40 TDP1 no CPT	S-ASM inh	IL-1B inflam inh	TDP1 cell CPT
CCCCCCNC(=O)O[C@H]1C[C@@H]2C(=O)N(c3ccccc3)C(=O)[C@@H]2[C@@H]2CN(S(=O)(=O)c3ccc(C)cc3)C[C@]12O	-20%	4%	-25%	nt	24	-12%
COc1ccc(-c2csc(NC(=O)C3CCN(c4ncnc5sc(C)c(C)c45)CC3)n2)cc1OC	-9%	-24%	2.6µM*	-13%	64	2.9µM*
CC(C)Cc1nn2c(=O)cc(COC(=O)c3ccc(NC(=O)CCc4ccccc4)cc3)nc2s1	-2%	9%	-21%	nt	nt	1%
CCOCCCn1c(=S)[nH]c2cc(C(=O)N3CCN(C4CCCCC4)CC3)ccc2c1=O	-2%	0%	?	0%	6	23µM*
C[C@]12CCC(=O)C=C1[C@@H]1C[C@@H]1[C@H]1[C@@H]3[C@@H]4C[C@@H]4[C@@]4(CCC(=O)O4)[C@@]3(C)CC[C@@H]12	nt	nt	7.5µM*	nt	nt	8.4µM*
CCc1nnc(NC(=O)CSc2nc(N)c(NC(=O)c3ccc(OC)cc3)c(=O)[nH]2)s1	0%	5%	-9%	-2%	i	-11%
C/C(=N/Nc1ccc([N+](=O)[O-])cc1)c1ccc(C)cc1C	-37%	3.5µM*	-102%	-18%	-81*	-102%
Cc1ccc2nc(Cl)c(CN(Cc3cccs3)C(=O)C3CC3)cc2c1	-31%	?	-27%	?	-4	?
O=C(NC(NC(=S)Nc1ccc(Cl)cc1)C(Cl)(Cl)Cl)c1ccco1 (configuration not stated)	-27%	?	?	-7%	-102*	?
CCCNC(=O)C[C@H]1C[C@H]2c3cc(NC(=O)Nc4ccc(F)cc4)ccc3O[C@H]2[C@@H](CO)O1	0%	9%	2.3µM*	nt	-6	1.8µM*
CCN(CC)CCCn1c2c(c(SCC(=O)Nc3cccc(C(C)=O)c3)nc1=O)CCC2	15%	3%	-26%	-2%	-10	0%
COc1cc(-c2noc(C3CCCN(C(=O)c4c(F)cccc4F)C3)n2)cc(OC)c1OC (configuration not stated)	-26%	-3%	21µM*	2%	-16	?
CC12CC3(C)CC(C)(C1)CC(C(=O)NC1=NCCS1)(C2)C3	7%	?	?	1%	23	23µM*
CN(Cc1ccccc1)C1=CC(=[N+]2CCCC2)CC(C)(C)C1	-11%	?	0.23µM*	0%	-52*	0.33µM*
Cc1cccc(-c2cccc(NC(=O)C3CCCN(C(=O)c4cccnc4)C3)c2)c1 (configuration not stated)	-20%	?	15µM*	2%	-6	18µM*
